The text below walks through data of PubChem BioAssay (NCATS).

Results filed as inconclusive are left out. Where a call stands in place of a potency, no number is given. Unmarked numbers belong to inactive results. The source made the active and inactive calls. Unless noted, calls follow the shape of the dose curve; as a rule, active = well fitted curve in the direction sought with a large enough effect; inconclusive = small, poorly fitted or top-dose-only effect, or another doubt; inactive = no such curve, though single readings can be large; an effect the other way counts as inactive or inconclusive.

The target in test [1] is Calcium and integrin-binding protein 1 (Homo sapiens) (UniProt Q99828). Put plainly: Primary qHTS for Identification of Calcium Integrin Binding Protein 1 (CIB1) Competitor (AID 1508620).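 Also: GST tagged CIB1 binding a fluorescein labelled alphaIIb integrin peptide tracer; top concentration of the series differs between compounds.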 The gist of the method:
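Fluorescence polarization competition: CIB1-GST (1 uM final) preincubated with compound 15 min at room temperature, then FITC-labeled alphaIIb peptide (100 nM final) added for another 15 min. Polarization read at Ex 480/Em 540.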
(In qHTS, concentration-response curves come from the screen itself.)

Test [2] can be described thus: Cell Viability qHTS for small molecule stabilizers of the endoplasmic reticulum resident proteome (AID 1508629).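 Also: human SH-SY5Y neuroblastoma cells carrying the GLuc-SERCaMP reporter; compound exposure about 46 h in total before the viability read.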 The following applies: cell viability counter-screen, 100 nM thapsigargin for final 4 h. The source says: Assay Provider: Brandon K. Harvey Ph.D.
National Institute on Drug Abuse, National Institutes of Health, Baltimore, MD
Endoplasmic reticulum (ER) dysregulation is associated with human pathologies including neurodegenerative, cardiovascular, muscular, and diabetic conditions. Maintenance of ER calcium is critical for functions of the ER and its depletion can lead to loss of ER resident proteins, in a process termed exodosis. Therapeutic compounds capable of attenuating the redistribution of ER proteins under pathological conditions may slow or stop disease progression. To identify such compounds, we performed a quantitative high-throughput screen (qHTS) using the SERCaMP assay, which monitors secretion of ER resident proteins triggered by calcium depletion.
SERCaMP was initially developed as a reporter of ER calcium homeostasis using a Gaussia luciferase with a modified signal peptide and carboxy-terminus (GLuc-SERCaMP), modifications that confer secretion of the reporter in response to ER calcium depletion (Henderson et al., 2014). The assay was used to screen 9,501 compounds, including a collection of drugs approved by the FDA (US), EMA (EU), NHI (Japan), and HC (Canada) regulatory agencies (Huang et al., 2011). Since the SERCaMP reporter reflects the exodosis phenomenon (Trychta et al., 2018a), compounds identified in the screen have the potential to prevent exodosis by different mechanisms such as stabilizing ER calcium or augmenting ERS retrieval.
1. Henderson, M.J., Wires, E.S., Trychta, K.A., Richie, C.T., and Harvey, B.K. (2014). SERCaMP: a carboxy-terminal protein modification that enables monitoring of ER calcium homeostasis. Mol Biol Cell 25, 2828-2839.
2. Huang, R., Southall, N., Wang, Y., Yasgar, A., Shinn, P., Jadhav, A., Nguyen, D.T., and Austin, C.P. (2011). The NCGC pharmaceutical collection: a comprehensive resource of clinically approved drugs enabling repurposing and chemical genomics. Sci Transl Med 3, 80ps16.
3. Trychta, K.A., Back, S., Henderson, M.J., and Harvey, B.K. (2018a). KDEL Receptors Are Differentially Regulated to Maintain the ER Proteome under Calcium Deficiency. Cell Rep 25, 1829-1840 e1826.
SEQUENCE No. (1, 2, 3, etc.); […] (e.g., Cells, Incubation, Reagent, etc.); VALUE and DESCRIPTION.
1; Reagent; 5 uL; 1000 SH-SY5Y cells per wells
3; Compound; 23 nL; Control inhibitor / compound library
5; Reagent; 100 nM; Thapsigargin
7; Reagent; 5 uL; CellTiter-Glo (Promega)
8; Time; 10 min; room temperature
9; Detection; Luminescence; ViewLux imaging system
NOTES (numbers refer to sequence above) […]
7; Cell viability was measured using the CellTiter-Glo Luminescent Cell Viability Assay (Promega). […]
9; Luminescence was measured using a ViewLux CCD imaging system (Perkin Elmer) equipped with clear filters.

Test [3] can be described thus: Counterscreen qHTS for small molecule stabilizers of the endoplasmic reticulum resident proteome: GLuc-NoTag assay (AID 1508627).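 Also: SH-SY5Y cells given compound then 100 nM thapsigargin to empty ER calcium; series mostly up to about 76 µM.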 The gist of the method:
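SH-SY5Y cells stably expressing constitutively secreted GLuc (no SERCaMP tag) were pre-incubated 5 h, treated with compound for 19 h, then 100 nM thapsigargin for 4 h at 37C; medium GLuc read by coelenterazine luminescence.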
In general terms: A counterscreen serves to expose hits that act by an unwanted route or on another target.

A short description of test [4]: Primary qHTS for small molecule stabilizers of the endoplasmic reticulum resident proteome: Secreted ER Calcium Modulated Protein (SERCaMP) assay (AID 1508630). Also: potency is read from the fitted curve at half-maximal effect. The gist of the method:
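GLuc-SERCaMP-expressing SH-SY5Y cells, pretreated 16 h with compound, are challenged with thapsigargin to empty ER calcium stores; after 4 h, coelenterazine is added directly to the medium and luminescence is imaged.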

The target in test [5] is Cytochrome P450 2D6 (Homo sapiens) (UniProt P10635). Put plainly: Cytochrome P450 family 2 subfamily D member 6 (CYP2D6) small molecule antagonists: luciferase biochemical (cell-free) qHTS assay (AID 1645840; active = well fitted curve in the direction sought with a large enough effect in the repeat runs; an effect the other way counts as inactive or inconclusive; also: potency is read from the fitted curve at half-maximal effect; nearly all actives have a fitted effect of over 55% in size). The procedure, abridged:
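P450-Glo luminescent screen: recombinant CYP2D6 enzyme–proluciferin substrate mix preincubated with compound 10 min at room temperature, then NADPH regeneration added for 1 h at room temperature. Detection reagent added for 20 min; luciferin light read as relative luminescence units.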

Sequence of Calcium and integrin-binding protein 1 (Homo sapiens) (Q99828 whole entry, looked up): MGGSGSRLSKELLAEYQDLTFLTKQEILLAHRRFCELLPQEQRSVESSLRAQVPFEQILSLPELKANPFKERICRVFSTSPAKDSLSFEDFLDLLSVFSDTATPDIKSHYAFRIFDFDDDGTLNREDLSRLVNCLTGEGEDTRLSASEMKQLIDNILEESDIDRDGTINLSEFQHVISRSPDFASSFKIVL
Sequence of Cytochrome P450 2D6 (Homo sapiens) (P10635 whole entry, looked up): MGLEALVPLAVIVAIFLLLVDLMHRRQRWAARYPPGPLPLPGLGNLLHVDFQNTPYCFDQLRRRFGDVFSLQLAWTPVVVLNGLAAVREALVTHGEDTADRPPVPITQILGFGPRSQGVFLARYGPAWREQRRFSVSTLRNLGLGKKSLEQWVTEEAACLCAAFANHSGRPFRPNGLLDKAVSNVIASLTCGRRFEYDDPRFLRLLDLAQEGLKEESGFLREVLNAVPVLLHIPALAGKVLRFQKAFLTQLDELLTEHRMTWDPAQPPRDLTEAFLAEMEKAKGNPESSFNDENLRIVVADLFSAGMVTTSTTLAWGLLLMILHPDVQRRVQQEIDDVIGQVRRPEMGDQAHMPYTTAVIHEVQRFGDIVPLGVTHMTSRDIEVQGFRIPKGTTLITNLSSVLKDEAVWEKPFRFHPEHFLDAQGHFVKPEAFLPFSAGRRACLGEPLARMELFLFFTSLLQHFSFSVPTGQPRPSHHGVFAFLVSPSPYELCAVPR

Take `O=C1NC(=O)C(=Cc2ccc3nccnc3c2)S1`: the Potency result in test [1] was “inactive”.
Still for that read-out and setting: in the case of `CS(=O)(=O)N(Cc1ccco1)CC(O)Cn1c2ccccc2c2ccccc21` (centres undefined) it was “inactive”; in that of `NS(=O)(=O)c1cccc2c1C(=O)c1cccc(O)c1C2=O`, “inactive”; in that of `CN(C)C1CCN(C(=O)c2ccc(NC(=O)Nc3nc(N4CCOCC4)nc(N4CCOCC4)n3)cc2)CC1`, “inactive”.
For the compound `CCN(CC)CCOc1ccc(C(=C(Cl)c2ccccc2)c2ccccc2)cc1`, in test [1], the Potency entry was “inactive”.
`O=C(O)C=Cc1ccc(O)c(O)c1`: in test [1], the Potency result was “inactive”.
The same measure, in the same setting: for `CO[C@H]1C[C@@H]2CC[C@@H](C)[C@@](O)(O2)C(=O)C(=O)N2CCCC[C@@H]2C(=O)O[C@H]([C@H](C)C[C@@H]2CC[C@H](OP(C)(C)=O)[C@H](OC)C2)CC(=O)[C@H](C)C=C(C)[C@@H](O)[C@@H](OC)C(=O)[C@H](C)C[C@H](C)C=CC=CC=C1C` the value was “inactive”; for `NC(=O)c1cccc2[nH]c(-c3ccc([C@H]4CCCN4)cc3F)nc12`, “inactive”.
Take `Cn1cc(C=C2C(=O)Nc3cccnc32)c2ccccc21`: in test [1], the Potency entry is “inactive”. For the same compound, in test [2], the max response is 16.6%.
As for `CN(C)CCC=C1c2ccccc2COc2ccc(CC(=O)O)cc21`, in test [1], the Potency entry was “inactive”.
For `Cc1c[nH]c(C=C2C(=O)Nc3ccccc32)c1CCC(=O)O`, in test [1], the Potency entry is “inactive”.
As to `COc1cc2ncnc(Nc3ccc(F)c(Cl)c3)c2cc1OCCCN1CCOCC1`, the Potency result in test [1], in test [3] and in test [4] was “inactive” in each case. In addition, the Potency in test [5] was 4.9 µM (active).
Consider `CC(C)C(C)C=CC(C)C1CCC2C3=CC=C4CC(O)CCC4(C)C3CCC21C` (centres undefined), for which, in test [1], the Potency result was “inactive”. Also, the Potency in test [4] is 1.49 µM (active).
Regarding `CN(C[C@@H]1COCCO1)S(=O)(=O)Nc1ccc2ccc3ncc(-c4cnn(C)c4)cc3c(=O)c2c1`, the Potency result in test [1] is “inactive”.
Still for that read-out and setting: in the case of `Nc1nc(F)nc2c1ncn2[C@@H]1O[C@H](COP(=O)(O)O)[C@@H](O)[C@H]1O` it was “inactive”; in that of `C=CCc1ccc(O)c(-c2ccc(O)c(CC=C)c2)c1`, “inactive”.
Turning to `CO[C@H]1C=CO[C@@]2(C)Oc3c(C)c(O)c4c(O)c(c5c(c4c3C2=O)NC2(CCN(CC(C)C)CC2)N=5)=NC(=O)C(C)=CC=C[C@H](C)[C@H](O)[C@@H](C)[C@@H](O)[C@@H](C)[C@H](OC(C)=O)[C@H]1C`, in test [1], the Potency entry was “inactive”.
Still for that read-out and setting: for `COc1ccc(-c2coc3cc(O)cc(O)c3c2=O)cc1` the value was “inactive”; for `O=C(O)C(O)Cc1ccc(O)c(O)c1` (centres undefined), “inactive”.
For `Nc1ncnc2c1ncn2[C@@H]1O[C@H](CO)C[C@@H]1O`, the Potency result in test [1] and in test [4] was “inactive” each time. Moreover, in test [2], the max response was 15.2%.
Regarding `CO[C@H]1C[C@@H]2CC[C@@H](C)[C@@](O)(O2)C(=O)C(=O)N2CCCC[C@@H]2C(=O)O[C@H]([C@H](C)C[C@@H]2CC[C@H](OCCO)[C@H](OC)C2)CC(=O)[C@H](C)C=C(C)[C@@H](O)[C@@H](OC)C(=O)[C@H](C)C[C@H](C)C=CC=CC=C1C`, the Potency entry in test [1] was “inactive”.
Regarding `O=C(O)[C@H]1O[C@H](Oc2cc3oc(-c4ccccc4)cc(=O)c3c(O)c2O)[C@H](O)[C@@H](O)[C@H]1O`, the Potency entry in test [1] was “inactive”.
Same read-out and setting: for `N#Cc1ccc(NC(=O)Nc2ccccc2Br)c2n[nH]nc12` the value was “inactive”; for `O=C1NC(=O)C(=Cc2ccc(-c3ccc(F)cc3)o2)S1`, “inactive”.
On to `C=C1C(=O)OC2C=C(C)CCC=C(C)CCC12` (centres undefined), for which the Potency entry in test [1] and in test [3] was “inactive” each time.
`C[C@H](NC(=O)C(=O)Nc1ccccc1C(C)(C)C)C(=O)N[C@@H](CC(=O)O)C(=O)COc1c(F)c(F)cc(F)c1F`: the Potency result in test [1] was “inactive”.
Same read-out and setting: for `CC[C@H]1OC(=O)[C@H](C)C(=O)[C@H](C)[C@@H](O[C@H]2O[C@H](C)C[C@H](N(C)C)[C@@H]2O)[C@](C)(OC)C[C@@H](C)C(=O)[C@H](C)[C@H]2N(CCCCn3cnc(-c4cccnc4)c3)C(=O)O[C@]12C` the value was “inactive”; for `C[C@@H]1CCN(C(=O)CC#N)C[C@H]1N(C)c1ncnc2[nH]ccc12`, “inactive”; for `COc1ccc(C2Sc3ccccc3N(CCN(C)C)C(=O)C2OC(C)=O)cc1` (centres undefined), “inactive”.
On the same count and under the same terms, in the case of `O=C(NCc1ccccc1)c1csc(Nc2ccncn2)n1` it was “inactive”.
On the same count and under the same terms, in the case of `CC[C@]1(O)C[C@@H]2CN(CCc3c([nH]c4ccccc34)[C@@](C(=O)OC)(c3cc4c(cc3OC)N(C=O)[C@@H]3C45CCN4CC=C[C@](CC)([C@H]45)[C@@H](OC(C)=O)[C@]3(O)C(=O)OC)C2)C1` (some centres undefined) it was “inactive”.
Take `O=c1cc(-c2ccccc2)oc2cc(O)cc(O)c12`: the Potency entry in test [1] is “inactive”.
Take `CC1(C)S[C@H]2[C@H](NC(=O)[C@@H](N)c3ccc(O)cc3)C(=O)N2[C@@H]1C(=O)O`: the Potency result in test [1] and in test [4] was “inactive” throughout.
Take `O=C(Nc1cccc(Br)c1)c1cccc(S(=O)(=O)N2CCCCCC2)c1`: the Potency result in test [1] and in test [4] was “inactive” each time.
